Here are results for 40 compounds from PubChem BioAssay.

The nature of the first assay: sensitizers of A549 cells to miR-34 induction, primary screen, imaging, A549 dox-inducible miR-34, nuclei and caspase counts (AID 1347080). Note: test concentration not given here. The conditions noted are these: A549 miR-34 inducible, Hoechst nuclei count, 48 h; measured here: total cells with miR-34 induction; stronger effect = lower value.
As for `OC[C@H]1NC[C@H](O)[C@@H](O)[C@@H]1O`, the cell count turned out to be 5000.

`C[C@@H](C(=O)O)c1ccc(-c2ccccc2)c(F)c1`: the cell count is 6150.

As for `CCCCC[C@H](O)/C=C/[C@H]1CC[C@H](O)[C@@H]1CCCCCCC(=O)O`, the cell count stood at 6200.

Consider `O=C(O)CCC/C=C\C[C@H]1[C@@H](O)CC(=O)[C@@H]1/C=C/[C@@H](O)CCc1ccccc1`, for which the cell count came out at 5860.

`CCCCC[C@H](O)/C=C/[C@H]1C(=O)C[C@H](O)[C@@H]1C/C=C/CCCC(=O)O`: the cell count stood at 5890.

In the case of `CCCCCCCCCCCCCCCCOC[C@@H](O)COP(=O)(O)O`, the cell count amounted to 5730.

Turning to `NC(=Nc1ccc(F)cc1)NO`, the cell count amounted to 5540.

Take `Cn1c([N+](=O)[O-])cc[n+]1C`: the cell count came out at 8620.

For the compound `CCCCC[C@@H](O)/C=C/[C@@H]1[C@@H](C/C=C\CCCC(=O)O)[C@@H](O)C[C@H]1O`, the cell count turned out to be 5960.

As to `CCCCC[C@@](C)(O)/C=C/[C@H]1C=CC(=O)[C@@H]1C/C=C\CCCC(=O)O`, the cell count was determined as 5680.

Take `O=C(O)CCC/C=C\C[C@@H]1[C@@H](CC[C@@H](O)CCc2cccc(C(F)(F)F)c2)[C@H](O)C[C@@H]1O`: the cell count came to 6330.

On to `N[C@@H](CCC(=O)N[C@@H](CSN=O)C(=O)NCC(=O)O)C(=O)O`, for which the cell count was determined as 5550.

For `C#CCOc1ccccc1CCCCCC(=O)NS(C)(=O)=O`, the cell count came out at 5890.

`CCCCC/C=C\C/C=C\CCCC/C=C\CCCC(=O)O`: the cell count was found to be 5360.

For `CCCCC[C@@H](O)/C=C/[C@@H]1[C@H](C/C=C\CCCC(=O)O)[C@@H](O)C[C@H]1O`, the cell count turned out to be 5000.

As for `O=C(O)c1ccc2c(c1)CCCC2`, the cell count came to 5260.

As for `CCCCCCCC/C=C\CCCCCCCC(=O)OCC`, the cell count worked out at 5610.

For `CCCCC/C=C\C/C=C\C/C=C\C/C=C\CCCC(=O)OCC(O)CO` (stereo not given), the cell count turned out to be 4970.

For `O=C1OC(O)C(c2cc3ccccc3s2)=C1Br` (stereo not given), the cell count was 5180.

Take `CCCCCCCCCCCCCCCCSC[C@H](COP(=O)([O-])OCC[N+](C)(C)C)NC(=O)CCCCCCCCCCCCCCC`: the cell count came to 6260.

As for `COC(=O)C1=CC[C@@]23CC[C@@H]([C@@](C)(/C=C/C=C(\C)C(=O)O)OC2=O)[C@@]3(OC(C)=O)CC1`, the cell count came out at 2140.

In the case of `O=C1OC2(c3ccc(O)cc3Oc3cc(OS(=O)(=O)c4c(F)c(F)c(F)c(F)c4F)ccc32)c2ccccc21` (stereo not given), the cell count came to 6600.

For `CCCCC/C=C\C/C=C\C/C=C\C/C=C\CCCCNC(=O)c1ccc(O)cc1`, the cell count came to 5740.

For `CCCCC[C@H](O)CC[C@@H]1[C@@H](CCCCCCC(=O)O)[C@@H](O)C[C@H]1O`, the cell count was determined as 6210.

Turning to `CN`, the cell count turned out to be 4700.

For `CC(=O)[C@H]1[C@H](C#N)C[C@H]2[C@@H]3CC=C4C[C@@H](O)CC[C@]4(C)[C@H]3CC[C@@]21C`, the cell count amounted to 5370.

As for `COC(=O)CCC[C@H](O)[C@H](O)CO`, the cell count is 5290.

With `CCCCC[C@H](O)/C=C/[C@H]1CC[C@@H](O)[C@@H]1CCCCCCC(=O)O`, the cell count came out at 6100.

Turning to `CCCCCCCCCCCCCCCCOC[C@H](COP(=O)([O-])OCC[N+](C)(C)C)SC(C)=O`, the cell count stood at 4720.

For `CCCCC[C@H](O)/C=C/[C@H]1C=CC(=O)[C@H]1C/C=C\CCCC(=O)O`, the cell count is 6170.

`COc1ccc2c(c1)c(CC(=O)Nc1cccnc1)c(C)n2C(=O)c1ccc(Cl)cc1`: the cell count is 5760.

For `CCCCCCCOC(=O)Cc1c(C)n(C(=O)c2ccc(Cl)cc2)c2ccc(OC)cc12`, the cell count stood at 6160.

For the compound `CCCCCC#CCC#CCCCCCCCC(=O)O`, the cell count was found to be 6260.

On to `CCCCCCCC/C=C\CCCCCCCCCCCC(N)=O`, for which the cell count came out at 6240.

With `CCCCCC/C=C\CCCC(=O)CC(=O)N[C@H]1CCOC1=O`, the cell count was determined as 6290.

On to `O=C(O)CCC/C=C\C[C@@H]1[C@@H](CCC(=O)CCc2ccccc2)[C@H](O)C[C@@H]1O`, for which the cell count was found to be 5970.

For the compound `O=C(O)CCC/C=C\C[C@H]1C(=O)C=C[C@@H]1CC[C@@H](O)CCc1ccccc1`, the cell count turned out to be 6220.

Turning to `CCCCCC#CCC#CCC#CCCCCCCC(=O)O`, the cell count turned out to be 5730.

For `CCCCC[C@H](O)/C=C/[C@@H]1[C@H](C/C=C\CCCC(=O)O)[C@H](O)C[C@H]1O`, the cell count came out at 5020.

As for `O=C1OC[C@@H](Cc2cccc(O)c2)[C@@H]1Cc1cccc(O)c1`, the cell count is 5590.

The same assay, now with this note: A549 miR-34 inducible, Hoechst nuclei count, 48 h; measured here: total cells without miR-34 induction.
For the compound `OC[C@H]1NC[C@H](O)[C@@H](O)[C@@H]1O`, the cell count came to 5180.

On to `C[C@@H](C(=O)O)c1ccc(-c2ccccc2)c(F)c1`, for which the cell count was determined as 6360.

Turning to `CCCCC[C@H](O)/C=C/[C@H]1CC[C@H](O)[C@@H]1CCCCCCC(=O)O`, the cell count is 6420.

Regarding `O=C(O)CCC/C=C\C[C@H]1[C@@H](O)CC(=O)[C@@H]1/C=C/[C@@H](O)CCc1ccccc1`, the cell count was 5960.

`CCCCC[C@H](O)/C=C/[C@H]1C(=O)C[C@H](O)[C@@H]1C/C=C/CCCC(=O)O`: the cell count was determined as 6130.

For `CCCCCCCCCCCCCCCCOC[C@@H](O)COP(=O)(O)O`, the cell count was determined as 6070.

Turning to `NC(=Nc1ccc(F)cc1)NO`, the cell count came out at 5470.

Turning to `Cn1c([N+](=O)[O-])cc[n+]1C`, the cell count was found to be 9670.

For `CCCCC[C@@H](O)/C=C/[C@@H]1[C@@H](C/C=C\CCCC(=O)O)[C@@H](O)C[C@H]1O`, the cell count worked out at 6100.

`CCCCC[C@@](C)(O)/C=C/[C@H]1C=CC(=O)[C@@H]1C/C=C\CCCC(=O)O`: the cell count amounted to 5710.

Turning to `O=C(O)CCC/C=C\C[C@@H]1[C@@H](CC[C@@H](O)CCc2cccc(C(F)(F)F)c2)[C@H](O)C[C@@H]1O`, the cell count came to 6830.

For `N[C@@H](CCC(=O)N[C@@H](CSN=O)C(=O)NCC(=O)O)C(=O)O`, the cell count amounted to 5600.

On to `C#CCOc1ccccc1CCCCCC(=O)NS(C)(=O)=O`, for which the cell count is 6190.

For `CCCCC/C=C\C/C=C\CCCC/C=C\CCCC(=O)O`, the cell count is 5440.

Take `CCCCC[C@@H](O)/C=C/[C@@H]1[C@H](C/C=C\CCCC(=O)O)[C@@H](O)C[C@H]1O`: the cell count is 6010.

For `O=C(O)c1ccc2c(c1)CCCC2`, the cell count worked out at 5660.

Consider `CCCCCCCC/C=C\CCCCCCCC(=O)OCC`, for which the cell count is 5590.

Regarding `CCCCC/C=C\C/C=C\C/C=C\C/C=C\CCCC(=O)OCC(O)CO` (stereo not given), the cell count worked out at 5380.

In the case of `O=C1OC(O)C(c2cc3ccccc3s2)=C1Br` (stereo not given), the cell count came to 5660.

`CCCCCCCCCCCCCCCCSC[C@H](COP(=O)([O-])OCC[N+](C)(C)C)NC(=O)CCCCCCCCCCCCCCC`: the cell count is 6010.

On to `COC(=O)C1=CC[C@@]23CC[C@@H]([C@@](C)(/C=C/C=C(\C)C(=O)O)OC2=O)[C@@]3(OC(C)=O)CC1`, for which the cell count was found to be 1860.

As to `O=C1OC2(c3ccc(O)cc3Oc3cc(OS(=O)(=O)c4c(F)c(F)c(F)c(F)c4F)ccc32)c2ccccc21` (stereo not given), the cell count was determined as 6070.

As for `CCCCC/C=C\C/C=C\C/C=C\C/C=C\CCCCNC(=O)c1ccc(O)cc1`, the cell count came to 6120.

Take `CCCCC[C@H](O)CC[C@@H]1[C@@H](CCCCCCC(=O)O)[C@@H](O)C[C@H]1O`: the cell count is 7460.

`CN`: the cell count stood at 4430.

With `CC(=O)[C@H]1[C@H](C#N)C[C@H]2[C@@H]3CC=C4C[C@@H](O)CC[C@]4(C)[C@H]3CC[C@@]21C`, the cell count turned out to be 5300.

On to `COC(=O)CCC[C@H](O)[C@H](O)CO`, for which the cell count came out at 5040.

Regarding `CCCCC[C@H](O)/C=C/[C@H]1CC[C@@H](O)[C@@H]1CCCCCCC(=O)O`, the cell count was 6900.

As for `CCCCCCCCCCCCCCCCOC[C@H](COP(=O)([O-])OCC[N+](C)(C)C)SC(C)=O`, the cell count was determined as 5130.

Consider `CCCCC[C@H](O)/C=C/[C@H]1C=CC(=O)[C@H]1C/C=C\CCCC(=O)O`, for which the cell count was 5800.

Regarding `COc1ccc2c(c1)c(CC(=O)Nc1cccnc1)c(C)n2C(=O)c1ccc(Cl)cc1`, the cell count was determined as 5780.

Regarding `CCCCCCCOC(=O)Cc1c(C)n(C(=O)c2ccc(Cl)cc2)c2ccc(OC)cc12`, the cell count came to 6490.

Take `CCCCCC#CCC#CCCCCCCCC(=O)O`: the cell count worked out at 6270.

In the case of `CCCCCCCC/C=C\CCCCCCCCCCCC(N)=O`, the cell count is 5820.

In the case of `CCCCCC/C=C\CCCC(=O)CC(=O)N[C@H]1CCOC1=O`, the cell count came to 5940.

`O=C(O)CCC/C=C\C[C@@H]1[C@@H](CCC(=O)CCc2ccccc2)[C@H](O)C[C@@H]1O`: the cell count is 6390.

`O=C(O)CCC/C=C\C[C@H]1C(=O)C=C[C@@H]1CC[C@@H](O)CCc1ccccc1`: the cell count came out at 6690.

`CCCCCC#CCC#CCC#CCCCCCCC(=O)O`: the cell count amounted to 5910.

On to `CCCCC[C@H](O)/C=C/[C@@H]1[C@H](C/C=C\CCCC(=O)O)[C@H](O)C[C@H]1O`, for which the cell count was determined as 5450.

`O=C1OC[C@@H](Cc2cccc(O)c2)[C@@H]1Cc1cccc(O)c1`: the cell count came to 6060.
